Measurements reported in ChEMBL document CHEMBL3433997, “St. Jude Leishmania screening dataset” (2016).

target: Solute carrier family 2, facilitated glucose transporter member 1 (Homo sapiens) (UniProt P11166); experiment: ST_JUDE_LEISH: Cytotoxicity at 2uM final concentration against transgenic Leishmania Mexicana promastigotes LmGLUT1 that are glucose transport deficient and complemented with the human glucose transporter GLUT1. Activity is measured by DNA content using SYBR green in vitro; format: functional
Sequence (P11166 whole entry): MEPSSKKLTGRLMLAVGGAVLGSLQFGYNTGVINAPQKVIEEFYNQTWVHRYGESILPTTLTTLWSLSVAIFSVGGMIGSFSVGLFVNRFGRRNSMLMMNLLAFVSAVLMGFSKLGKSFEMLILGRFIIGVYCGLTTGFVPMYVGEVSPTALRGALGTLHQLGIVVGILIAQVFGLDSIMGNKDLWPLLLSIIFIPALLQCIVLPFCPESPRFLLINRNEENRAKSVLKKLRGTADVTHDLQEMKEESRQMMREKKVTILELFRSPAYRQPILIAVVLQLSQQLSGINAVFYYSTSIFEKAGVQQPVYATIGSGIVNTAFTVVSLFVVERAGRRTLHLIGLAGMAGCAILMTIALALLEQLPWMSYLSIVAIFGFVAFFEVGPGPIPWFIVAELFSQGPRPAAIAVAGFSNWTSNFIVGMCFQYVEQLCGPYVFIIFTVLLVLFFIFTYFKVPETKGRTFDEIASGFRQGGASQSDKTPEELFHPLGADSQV

SMILES	inhibition [%]
CCCNCc1ccc(-c2ccc(CN(Cc3cnc(C)cn3)C(=O)CC#N)cc2)nc1	1.8
N#Cc1ccc(N2CCN(Cc3ccc(-c4ccc(-c5nc6ccccc6[nH]5)s4)cc3)CC2)nc1	6.79
COc1ccc(CCNC(=O)c2cc(C)ccc2O)cc1-c1ccc(C(C)(C)C)cc1	4.36
OC(CNCc1ccccc1)c1cc(OCc2ccccc2)cc(OCc2ccccc2)c1 (stereo not given)	-0.14
COc1cc(Nc2nccc(N3CCC(NC(=O)C(C)c4ccc(Cl)cc4)C3)n2)cc(OC)c1OC (stereo not given)	0.95
O=C(Nc1cccc(-c2nn3ccccc3c2-c2ccnc(Nc3cccc(F)c3)n2)c1)c1c(F)ccc(F)c1Cl	9.38
COc1ccc2cc(C(c3nnnn3CC3CCCO3)N3CCc4ccccc43)c(=O)[nH]c2c1 (stereo not given)	2.55
O=C1CCCN1CCCNCc1ccc(-c2ccc(-c3nc4cc(F)ccc4[nH]3)cc2)cc1	11.9
O=[N+]([O-])c1ccc(C2=NN(S(=O)(=O)c3c(Cl)cc(Cl)cc3Cl)CCCC2)cc1	0.34
Cc1ccc(C(=O)Nc2cc(C(F)(F)F)cc(C(F)(F)F)c2)cc1[N+](=O)[O-]	9.19
c1cncc(Oc2ccc(Nc3ccnc4cc(-c5cccc(CN6CCOCC6)c5)ccc34)cc2)c1	-1.93
CC(=O)Nc1ccc(OCCCN(Cc2ccccc2C(F)(F)F)c2ccc(C(F)(F)F)c(C#N)c2)c(Cl)c1	6.79
Cc1cccc2nc(-c3cccc(-c4cccc(NC(=O)c5cccnc5)c4)c3)[nH]c12	2.26
CC(C)(C)c1ccc(NC(=O)c2cccc(CN3CCCN(Cc4ccc(F)cc4)CC3)c2)cc1	3
COc1cc2nc(N3CCC(CNC(=O)c4cccc5cccnc45)CC3)nc(N)c2cc1OC	5.61
COC(=O)Nc1cc(C(F)(F)F)ccc1N1CCCC(NS(=O)(=O)c2ccc(C(C)(C)C)cc2)C1 (stereo not given)	10
CCN(CC)CCCC(C)Nc1ccnc2ccc(-c3ccccc3)cc12 (stereo not given)	-0.2
COc1ccc2c(C)cc(NCCCN(C)C)nc2c1	0.02
CCc1c[nH]c2c(N3CCCC3=O)cc(C(=O)N[C@@H](Cc3ccccc3)[C@H](O)CNC(C)(C)CCCC(C)C)cc12	12.2
CC(C)CNCc1cccc(-c2ccc(CN(CCCN3CCN(C)CC3)C(=O)/C=C/c3ccccc3)cc2)c1	2.92

SMILES	inhibition [%]
Oc1ccc(-c2nc(-c3ccc4oc5ccc(-c6[nH]c(-c7ccc(O)cc7)nc6-c6ccccc6)cc5c4c3)c(-c3ccccc3)[nH]2)cc1	-2.06
COc1ccc(CN2CCC(CNCc3cccc(-c4ccccc4)c3)CC2)cc1	3.34
CCCCNCc1ccc(-c2nc(CN(CCCN3CCN(C)CC3)C(=O)Nc3cccc(Cl)c3)cs2)cc1	5.24
CCCCCC(NCCCC)c1ccc(OCCOc2ccc(C(CCCCC)NCCCC)cc2)cc1 (stereo not given)	60.3
CC(C)[C@H](NCC(=O)c1ccccc1)C(=O)O	-0.14
NC(=O)c1ccccc1Nc1nc(Nc2cccc(N3CCN(CCO)CC3)c2)ncc1Cl	64
CCc1ccc(C2CCN(CCCCNC(=O)c3ccc(NC(=O)c4ccc(Cl)cc4)cc3)CC2)c(OCCO)c1	3.01
Nc1nc2c(ncn2OC[C@H]2COP(=O)(O)CO2)c(=O)[nH]1	-2.05
Cc1ccc(C(=O)Nc2cc(S(=O)(=O)N3CCCC3)ccc2OCC(F)(F)F)cc1	3.23
CCN1CCC(N(Cc2ccc(-c3ccc(C(F)(F)F)cc3)cc2)C(=O)Cn2nc(C)c(=O)cc2SCc2ccc(F)cc2)CC1	0.5
O=C(/C=C/c1ccc(Cl)cc1)NCCCCCN1CCC(C(=O)Nc2ccc(Cl)cc2)CC1	-0.92
Cc1cc(OCC2CCN(c3ncc(C(=O)NC4CC4)cc3Cl)CC2)ccc1F	1.62
C=CCC(C)n1ncc2c3c(N)nc(N)nc3ccc21 (stereo not given)	2.58
COc1ccc(C(=O)C2CC2CN(C)CC(O)c2cc(C)c(OC)cc2C)cc1 (stereo not given)	8.26
C=Cc1ccccc1C1(O)CCN(CCCCNC(=O)c2ccc(-c3ccc(C#N)cc3)cc2)CC1	1.27
C=CCc1cccc(OC)c1OCCCON1C(=N)N=C(N)NC1(C)C	-0.04
CCN(CCCN1CCCCC1)c1cc(C)nc(Nc2ccc(C)cc2C)n1	1.88
Clc1ncnc2ncn(Cc3cccc(Br)c3)c12	15.3
CC(C)C1C(=O)N(S(C)(=O)=O)C2CCN(C(=O)c3ccc(CN4CCCCC4)c([N+](=O)[O-])c3)C12 (stereo not given)	3.87
CCc1ccc(NC(=O)N(CCCn2ccnc2)Cc2csc(-c3ccc(CNCc4ccccc4)cc3)n2)cc1	2.66
